Reference: PubChem BioAssay (EPA / NIEHS)
Inconclusive results are not listed. The source made the active and inactive calls. How the source made its calls: active means hit-call score of the fitted dose curve at least 0.9, where 1 is the maximum; inconclusive means response in the unintended direction; inactive means score below 0.9.

The molecules below were run against Glucocorticoid receptor (Homo sapiens) (UniProt P04150) (assay: ATG_GR_TRANS: Attagene TRANS-FACTORIAL HepG2 Assay for human Glucocorticoid Receptor (GR) (AID 2282978;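 further: activators score as hits since higher reporter transcript over DMSO is fitted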)). Details: HepG2 Attagene TRANS GR reporter, mRNA transcription.
Chain of Glucocorticoid receptor (Homo sapiens) (P04150 whole entry, looked up): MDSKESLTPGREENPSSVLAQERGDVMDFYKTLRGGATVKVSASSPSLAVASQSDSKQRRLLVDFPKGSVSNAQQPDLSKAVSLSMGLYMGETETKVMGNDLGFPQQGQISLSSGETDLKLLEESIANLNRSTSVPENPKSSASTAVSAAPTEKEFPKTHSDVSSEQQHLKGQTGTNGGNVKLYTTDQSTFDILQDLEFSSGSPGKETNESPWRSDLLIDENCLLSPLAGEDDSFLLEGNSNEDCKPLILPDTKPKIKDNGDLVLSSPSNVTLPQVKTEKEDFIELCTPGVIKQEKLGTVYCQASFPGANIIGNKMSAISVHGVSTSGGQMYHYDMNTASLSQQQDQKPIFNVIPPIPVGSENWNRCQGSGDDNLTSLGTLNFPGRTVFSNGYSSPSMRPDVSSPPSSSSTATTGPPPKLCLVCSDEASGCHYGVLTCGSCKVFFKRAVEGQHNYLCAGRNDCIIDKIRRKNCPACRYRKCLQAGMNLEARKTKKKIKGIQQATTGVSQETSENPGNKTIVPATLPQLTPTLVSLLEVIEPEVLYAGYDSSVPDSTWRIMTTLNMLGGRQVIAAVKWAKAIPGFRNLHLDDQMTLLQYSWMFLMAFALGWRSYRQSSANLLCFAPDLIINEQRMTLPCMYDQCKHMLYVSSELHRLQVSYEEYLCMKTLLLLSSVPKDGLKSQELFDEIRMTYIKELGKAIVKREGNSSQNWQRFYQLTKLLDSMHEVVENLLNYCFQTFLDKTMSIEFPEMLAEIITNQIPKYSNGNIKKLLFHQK
Description: ATG_TRANS is a cell-based, multiplexed-readout assay that uses HepG2, a human liver cell line, with measurements taken at 24 hours after chemical dosing in a 24-well plate.ATG_GR_TRANS is one of 30 assay component(s) measured or calculated from the ATG_TRANS assay. It is designed to make measurements of mRNA induction, a form of inducible reporter, as detected with fluorescence intensity signals by Reverse transcription polymerase chain reaction (RT-PCR) and Capillary electrophoresis technology.Data from the assay component ATG_GR_TRANS was analyzed into 1 assay endpoint. This assay endpoint, ATG_GR_TRANS, was analyzed in the positive analysis fitting direction relative to DMSO as the negative control and baseline of activity. Using a type of inducible reporter, measures of mRNA for gain-of-signal activity can be used to understand the reporter gene at the transcription factor-level as they relate to the gene NR3C1. Furthermore, this assay endpoint can be referred to as a primary readout, because this assay has produced multiple assay endpoints where this one serves a reporter gene function. To generalize the intended target to other relatable targets, this assay endpoint is annotated to the nuclear receptor intended target family, where the subfamily is steroidal.
Human liver HepG2 cells are transiently transfected with multiple reporter transcription units (MRTUs) in 6-well plates using FuGene 6 reagent (Roche; 3 ml FuGene/1 mg DNA). The MRTU constructs are regulated by a cis-regulating element (promoter). […] A major difference between the CIS and TRANS system is that in CIS activities of endogenous TFs are measured, whereas the TRANS assay evaluates changes in activities of exogenous, chimeric NR-Gal4 proteins. […] At the end of 24 hour incubation, total RNA was isolated using TriZol reagent (Invitrogen). The isolated RNA is then reverse-transcribed using oligo(dT) primer and Mo-MLV reverse transcriptase (Invitrogen) with DNAse I (Ambion) treatment for 30 min. The one-tenth of the produced cDNA was amplified by PCR using Taq DNA polymerase (Invitrogen) and two reporter sequence-specific primers. The PCR products were fluorescently labeled by primer extension with 6-arboxyfluorescein (6-FAM) 5'-labeled reporter sequence-specific primer (2 min at 95 C, 20 s at 68 C and 10 min at 72 C) and these products were digested with 5U of HpaI (New England Biolabs) for 2h at 37 C. The fragments were purified using Qiaquick PCR columns (Qiagen), analyzed on an ABI 3130xL genetic analyzer (Applied Biosystems) with peak positions identified by using a set of X-rhodamine (ROX)-labeled MapMarker1000 molecular weight standards (BioVentures). The raw capillary electrophoresis data was processed using Attagraph software (Attagene).
`CCc1cc(C(C)(C)C)c(O)c(C(C)(C)C)c1` was tested, and the outcome was “inactive”. For `O=C1OC[C@H](Cc2cccc(O)c2)[C@H]1Cc1cccc(O)c1`, the outcome was “inactive”. For `CC1(C)C(=O)N(Cl)C(=O)N1Br`, the outcome was “inactive”. For `CC(O)C1CCCCC1` (stereo not given), the outcome was “inactive”. For `C=C(C)CNCC`, the outcome was “inactive”. For `CSc1c(Cl)c(Cl)c(Cl)c(Cl)c1Cl`, the outcome was “inactive”. `CCC(C)=O` was tested, and the outcome was “inactive”. `Nc1ccccc1[N+](=O)[O-]` was tested, and the outcome was “inactive”. For `CCCC(=O)OCCc1ccccc1`, the outcome was “inactive”. `CCCCCCC(O)CCCCCCCCCCC(=O)O` (stereo not given) was tested, and the outcome was “inactive”. For `CS(C)=O`, the outcome was “inactive”. `NCCNc1cccc2ccccc12` was tested, and the outcome was “inactive”. For `CCC(=O)O[C@@H]1C[C@H]2CC[C@]1(C)C2(C)C`, the outcome was “inactive”. With `C=Cc1ccncc1` the outcome was “inactive”. With `C1CCOC1` the outcome was “inactive”. In the case of `C=C(C)C(=O)OCCOCCOCCOC(=O)C(=C)C`, the outcome is reported as “inactive”. In the case of `CCC(Cl)C(Cl)C(Cl)CC(Cl)C(Cl)C(C)Cl` (stereo not given), the outcome is reported as “inactive”. In the case of `C/C=C(\C)C(=O)OCCc1ccccc1`, the outcome is reported as “inactive”. With `C1=CC2C3C=CC(C3)C2C1` (stereo not given) the outcome was “inactive”. For `COC(=O)c1ccc([N+](=O)[O-])cc1`, the outcome was “inactive”. For `C=C(C)C(=O)OCC(CC)(COC(=O)C(=C)C)COC(=O)C(=C)C`, the outcome was “inactive”. In the case of `Cc1c(OCC(F)(F)F)ccnc1CS(=O)c1nc2ccccc2[nH]1` (stereo not given), the outcome is reported as “inactive”. `CC=Cc1ccc(OCC)c(O)c1` was tested, and the outcome was “inactive”. With `c1ccc(CN(Cc2ccccc2)Cc2ccccc2)cc1` the outcome was “inactive”. With `O=C(O)CNc1ccccc1` the outcome was “inactive”. With `CC(CN=Cc1ccccc1O)N=Cc1ccccc1O` (stereo not given) the outcome was “inactive”. With `CCCCCCCCSCCO` the outcome was “inactive”. For `CC(C)(N=C=O)c1cccc(C(C)(C)N=C=O)c1`, the outcome was “inactive”. With `O=C(c1ccccc1)C(O)c1ccccc1` (stereo not given) the outcome was “inactive”. For `CCCCCCCCCC(C)C=O` (stereo not given), the outcome was “inactive”. In the case of `Cc1ccc2c(c1)C(=O)OC2=O`, the outcome is reported as “inactive”. In the case of `Cc1cc(C)nc(NS(=O)(=O)c2ccc(N)cc2)n1`, the outcome is reported as “inactive”. `C=CC(C)C#N` (stereo not given) was tested, and the outcome was “inactive”. In the case of `CC(=O)c1c(C)c([N+](=O)[O-])c(C(C)(C)C)c([N+](=O)[O-])c1C`, the outcome is reported as “inactive”. In the case of `CN1C(=O)c2ccccc2C1=O`, the outcome is reported as “inactive”. With `NC(=S)NNC(N)=S` the outcome was “inactive”. With `COC(=O)c1ccc(OC)cc1` the AC50 was 15.1 µM (active). For `CN(C)c1cccc(O)c1`, the outcome was “inactive”. For `Oc1c(Cl)cc(Cl)c(Cl)c1Cc1c(O)c(Cl)cc(Cl)c1Cl`, the outcome was “inactive”. With `OCC#CCO` the outcome was “inactive”.
